Compounds without any hit were thinned out: in the full panel of roughly 79,000, 15% have a hit. Values without a mark were called inactive. The source made the active and inactive calls. Cut-off read from the data, not from the text of the source: active = growth inhibition above about 70%; inactive = the rest.

One assay in a line: NCI Yeast Anticancer Drug Screen. Data for the mlh1 rad18 strain (AID 175). The note with it: S. cerevisiae mlh1 rad18 strain growth inhibition; at 5.0 µM (retest, dose inferred, filed as 0.5); stronger effect = higher value. Put shortly:
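Genetically defined yeast (DNA repair-deficient) exposed to compounds; growth inhibition determined relative to vehicle.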
As for `CCOC(=O)/C=C(\CC(=O)OCC)C(=O)OCC`, the growth inhibition is -3%.
On the same count and under the same terms, the same measure for `Cc1cc(Cl)cc2c1NC(=O)C2(O)C(C)C(=O)c1ccc(Cl)cc1` (stereo not given): -5%; for `C=CS(=O)(=O)c1ccc([N+](=O)[O-])cc1`: 16%.
With `Oc1cc(Br)ccc1/C=N/Nc1ccccn1`, the growth inhibition is -10%.
On the same count and under the same terms, with `CC(C)C(CC(C)(C)C)OC(=O)Nc1cccc2ccccc12` (stereo not given) the figure was -3%; with `CC(=O)[O-].O=C(N/N=C/c1ccccc1[O-])c1ccccc1.[Zn+2]`, 9%.
As for `COc1cc(C2C(C(=O)Nc3ccc(Cl)c(Cl)c3)=C(C)NC(C)=C2C(=O)Nc2ccc(Cl)c(Cl)c2)ccc1O`, the growth inhibition is 8%.
Same read-out and setting: with `[Ce+3].[Cl-].[O-]/N=C(\c1ccccc1)c1ccccn1.[O-]/N=C(\c1ccccc1)c1ccccn1.[O-]/N=C(\c1ccccc1)c1ccccn1` the figure was 39%.
Still for that read-out and setting: with `CCCCCCCCN1C(=O)c2ccccc2S1(=O)=O` the figure was -2%; with `CC(=O)N(C1=C(Cl)C(=O)c2ccccc2C1=O)c1ccc(C)cc1`, 100% (active); with `COc1ccc(Cl)c(-c2cc(OC)c(N=N/C(=N/Nc3ccc([N+](=O)[O-])cc3)c3ccc([N+](=O)[O-])cc3)cc2Cl)c1`, 98% (active).
In the case of `CCOC(=O)CSC(=S)N1CCOCC1`, the growth inhibition was -2%.
Same read-out and setting: with `CC1(C)COC(c2cccc(C(O)c3ccc(Cl)cc3)c2)=N1` (stereo not given) the figure was 26%; with `COc1ccc(/C=C/C(C(=O)O)C(=O)O)cc1`, -4%; with `COc1ccc2c(Cc3ccc(O)cc3)cncc2c1O`, 6%.
Same read-out and setting: with `COC1=CC23C=CC1[C@@H](c1ccccc1)C2=C(C)C(=O)N3C(=O)NC1CCCCC1` (stereo not given in full) the figure was -4%; with `O=c1c2c3c(sc2nc2n1N=C(c1ccc(Br)cc1)CS2)CCCC3`, -10%; with `Cc1noc(NS(=O)(=O)c2ccc(N=Nc3cc(N=Nc4ccc(S(=O)(=O)Nc5onc(C)c5C)cc4)c4c(NC(=O)C(Cl)Cl)cccc4c3O)cc2)c1C` (tested in a mixture with another compound), 88% (active).
Still for that read-out and setting: the same measure for `CC(=O)OC1=CC2(OC(C)=O)CC(C)(C)C1C1C(=O)C=CC(=O)C12` (stereo not given): 5%; for `COC1CCC(/C(C#N)=C/c2ccco2)CC1` (stereo not given): 8%; for `CCN(CC)CCNc1cc(C)nc2c1ccc1c2ccc2c(NCCN(CC)CC)cc(C)nc21`: -3%.
Regarding `O=c1sc(=S)[nH]c2ccccc12`, the growth inhibition was 16%.
Still for that read-out and setting: with `Oc1c(Br)ccc2c(O)c(Br)ccc12` the figure was 31%.
For `Nc1ccccc1CCc1ccccc1`, the growth inhibition was 28%.
On the same count and under the same terms, the same measure for `Cc1cc2c(cc1O)CC[C@@H]1[C@@H]2CC[C@]2(C)[C@@H](O)CC[C@@H]12`: -35%; for `O=c1c2ccccc2sc2c([N+](=O)[O-])ccc(NCCNCCO)c12`: 35%.
On the same count and under the same terms, the same measure for `NC(=S)NNc1c([N+](=O)[O-])cnn(-c2ccccc2)c1=O`: -22%; for `COc1ccccc1NC(=O)c1ccccc1F`: -147%; for `COc1ccc(/C=C2\SC(=S)N(/C=C(/C#N)C(=O)c3ccc4ccccc4c3)C2=O)cc1OC`: 5%.
On the same count and under the same terms, the same measure for `COC(=O)C1(OC(=O)CCC(=O)O)C(=O)NC2=C1C(=O)c1ccccc1C2=O` (stereo not given): 1%.
As to `Cc1cc(=O)c2c(ccc3cc4ccccc4cc32)[nH]1`, the growth inhibition was 14%.
On to `CCc1nc(N)nc(N)c1-c1ccc(N(C)Cc2ccccc2)c([N+](=O)[O-])c1`, for which the growth inhibition is 8%.
Consider `O=C1CSC(c2ccccc2O)N1c1ccc(-n2c(-c3ccccc3)nc3ccccc3c2=O)cc1` (stereo not given), for which the growth inhibition was 0%.
The same measure, in the same setting: the same measure for `O=C(C[P+](c1ccccc1)(c1ccccc1)c1ccccc1)c1ccc(Br)cc1`: 69%; for `O=NN(CCCl)C(=O)Oc1ccc(OC(=O)N(CCCl)N=O)cc1`: 96% (active).
In the case of `Cc1cccc(C[N+](C)(C)CCCO)c1C`, the growth inhibition was 0%.
On the same count and under the same terms, with `CC(C)NC(=O)OCCS(=O)c1c(Cl)c(Cl)nn1C` (stereo not given) the figure was -7%; with `COC1=CC(=O)[C@H]2CC(C)=CC[C@]2(C)C1=O`, -1%.
For the compound `Oc1ccc(O)c2c(O)c3ccccc3c(O)c12`, the growth inhibition was 20%.
As for `O=[N+]([O-])c1cc(Br)cc(Br)c1O`, the growth inhibition is 2%.

Still in this assay, the particulars now being: S. cerevisiae mlh1 rad18 strain growth inhibition; at 50.0 µM (retest, dose inferred, filed as 5.0); stronger effect = higher value.
For the compound `CCOC(=O)/C=C(\CC(=O)OCC)C(=O)OCC`, the growth inhibition is -2%.
The same measure, in the same setting: the same measure for `Cc1cc(Cl)cc2c1NC(=O)C2(O)C(C)C(=O)c1ccc(Cl)cc1` (stereo not given): 77% (active); for `C=CS(=O)(=O)c1ccc([N+](=O)[O-])cc1`: 97% (active); for `Oc1cc(Br)ccc1/C=N/Nc1ccccn1`: 27%.
Still for that read-out and setting: the same measure for `CC(C)C(CC(C)(C)C)OC(=O)Nc1cccc2ccccc12` (stereo not given): 97% (active); for `CC(=O)[O-].O=C(N/N=C/c1ccccc1[O-])c1ccccc1.[Zn+2]`: 91% (active).
As for `COc1cc(C2C(C(=O)Nc3ccc(Cl)c(Cl)c3)=C(C)NC(C)=C2C(=O)Nc2ccc(Cl)c(Cl)c2)ccc1O`, the growth inhibition was 8%.
As to `[Ce+3].[Cl-].[O-]/N=C(\c1ccccc1)c1ccccn1.[O-]/N=C(\c1ccccc1)c1ccccn1.[O-]/N=C(\c1ccccc1)c1ccccn1`, the growth inhibition was 91% (active).
On to `CCCCCCCCN1C(=O)c2ccccc2S1(=O)=O`, for which the growth inhibition was 95% (active).
Consider `CC(=O)N(C1=C(Cl)C(=O)c2ccccc2C1=O)c1ccc(C)cc1`, for which the growth inhibition is 100% (active).
For `COc1ccc(Cl)c(-c2cc(OC)c(N=N/C(=N/Nc3ccc([N+](=O)[O-])cc3)c3ccc([N+](=O)[O-])cc3)cc2Cl)c1`, the growth inhibition is 17%.
Still for that read-out and setting: the same measure for `CCOC(=O)CSC(=S)N1CCOCC1`: 0%.
Same read-out and setting: with `CC1(C)COC(c2cccc(C(O)c3ccc(Cl)cc3)c2)=N1` (stereo not given) the figure was 99% (active).
The same measure, in the same setting: the same measure for `COc1ccc(/C=C/C(C(=O)O)C(=O)O)cc1`: 89% (active); for `COc1ccc2c(Cc3ccc(O)cc3)cncc2c1O`: 27%; for `COC1=CC23C=CC1[C@@H](c1ccccc1)C2=C(C)C(=O)N3C(=O)NC1CCCCC1` (stereo not given in full): -4%.
`O=c1c2c3c(sc2nc2n1N=C(c1ccc(Br)cc1)CS2)CCCC3`: the growth inhibition is -6%.
Same read-out and setting: with `Cc1noc(NS(=O)(=O)c2ccc(N=Nc3cc(N=Nc4ccc(S(=O)(=O)Nc5onc(C)c5C)cc4)c4c(NC(=O)C(Cl)Cl)cccc4c3O)cc2)c1C` (tested in a mixture with another compound) the figure was 43%; with `CC(=O)OC1=CC2(OC(C)=O)CC(C)(C)C1C1C(=O)C=CC(=O)C12` (stereo not given), 21%.
Still for that read-out and setting: with `COC1CCC(/C(C#N)=C/c2ccco2)CC1` (stereo not given) the figure was 49%; with `CCN(CC)CCNc1cc(C)nc2c1ccc1c2ccc2c(NCCN(CC)CC)cc(C)nc21`, 97% (active); with `O=c1sc(=S)[nH]c2ccccc12`, 31%.
On the same count and under the same terms, with `Oc1c(Br)ccc2c(O)c(Br)ccc12` the figure was 88% (active); with `Nc1ccccc1CCc1ccccc1`, 91% (active); with `Cc1cc2c(cc1O)CC[C@@H]1[C@@H]2CC[C@]2(C)[C@@H](O)CC[C@@H]12`, -22%.
As to `O=c1c2ccccc2sc2c([N+](=O)[O-])ccc(NCCNCCO)c12`, the growth inhibition was 98% (active).
On the same count and under the same terms, the same measure for `NC(=S)NNc1c([N+](=O)[O-])cnn(-c2ccccc2)c1=O`: -25%.
On to `COc1ccccc1NC(=O)c1ccccc1F`, for which the growth inhibition was -43%.
Still for that read-out and setting: the same measure for `COc1ccc(/C=C2\SC(=S)N(/C=C(/C#N)C(=O)c3ccc4ccccc4c3)C2=O)cc1OC`: 99% (active).
Turning to `COC(=O)C1(OC(=O)CCC(=O)O)C(=O)NC2=C1C(=O)c1ccccc1C2=O` (stereo not given), the growth inhibition is 17%.
For `Cc1cc(=O)c2c(ccc3cc4ccccc4cc32)[nH]1`, the growth inhibition was 49%.
On to `CCc1nc(N)nc(N)c1-c1ccc(N(C)Cc2ccccc2)c([N+](=O)[O-])c1`, for which the growth inhibition was -6%.
On the same count and under the same terms, with `O=C1CSC(c2ccccc2O)N1c1ccc(-n2c(-c3ccccc3)nc3ccccc3c2=O)cc1` (stereo not given) the figure was 81% (active); with `O=C(C[P+](c1ccccc1)(c1ccccc1)c1ccccc1)c1ccc(Br)cc1`, 97% (active).
On the same count and under the same terms, with `O=NN(CCCl)C(=O)Oc1ccc(OC(=O)N(CCCl)N=O)cc1` the figure was 97% (active); with `Cc1cccc(C[N+](C)(C)CCCO)c1C`, -3%.
Same read-out and setting: with `CC(C)NC(=O)OCCS(=O)c1c(Cl)c(Cl)nn1C` (stereo not given) the figure was 56%.
Take `COC1=CC(=O)[C@H]2CC(C)=CC[C@]2(C)C1=O`: the growth inhibition is 1%.
On the same count and under the same terms, with `Oc1ccc(O)c2c(O)c3ccccc3c(O)c12` the figure was 94% (active).
On the same count and under the same terms, the same measure for `O=[N+]([O-])c1cc(Br)cc(Br)c1O`: 56%.

For the origin of these results see PubChem BioAssay (NCI).
